# Assay results reported in PubChem BioAssay (EPA / NIEHS).
# Calls of active or inactive are those of the source. How the source made its calls: active means hit-call score of the fitted dose curve at least 0.9, where 1 is the maximum; inactive means score below 0.9.
# Legend:
# [1] = read-out: Monokine induced gamma interferon (MIG), CXCL9 (gene 4283); experiment: BSK_hDFCGF_MIG: BioMAP Diversity Plus: hDFCGF Assay for Monokine induced gamma interferon (MIG) Biomarker Activity (AID 2283063); conditions: primary human foreskin fibroblasts; actives raise or lower the signal
# Method in brief: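 ELISA read-out of MIG from primary human dermal fibroblasts 24 h post-dosing. Gain or loss of signal fitted bidirectionally, DMSO as baseline.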
# [2] = read-out: Matrix Metallopeptidase 1 (MMP1), MMP1 (gene 4312); experiment: BSK_hDFCGF_MMP1: BioMAP Diversity Plus: hDFCGF Assay for Matrix Metallopeptidase 1 (MMP1) Biomarker Activity (AID 2283064); conditions: primary human foreskin fibroblasts; actives raise or lower the signal
# Method in brief: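 hDFCGF primary fibroblasts (human foreskin); chemical added; 24 h; MMP1 by ELISA; bidirectional fit vs DMSO.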
# [3] = read-out: Vascular cell adhesion molecule 1 (VCAM1), VCAM1 (gene 7412); experiment: BSK_hDFCGF_VCAM1: BioMAP Diversity Plus: hDFCGF Assay for Vascular cell adhesion molecule 1 (VCAM1) Biomarker Activity (AID 2283065); conditions: primary human foreskin fibroblasts; actives raise or lower the signal;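 on AC50: VCAM-1 protein level quantified by ELISA after 24 h chemical exposure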
# Method in brief: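 Primary human foreskin fibroblasts (hDFCGF system) were dosed with chemical and VCAM-1 was measured by ELISA 24 h later. Bidirectional curve fitting used DMSO as negative control and activity baseline.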
# [4] = read-out: Plasminogen activator inhibitor-1 (PAI1), SERPINE1 (gene 5054); experiment: BSK_hDFCGF_PAI1: BioMAP Diversity Plus: hDFCGF Assay for Plasminogen activator inhibitor-1 (PAI1) Biomarker Activity (AID 2283066); conditions: primary human foreskin fibroblasts; actives raise or lower the signal
# Method in brief: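 Human foreskin fibroblasts in the hDFCGF system were dosed with compound for 24 h; PAI-1 was quantified by ELISA. Bidirectional curve fitting used DMSO as negative control and baseline.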
# [5] = read-out: Intercellular Adhesion Molecule 1 (ICAM1), ICAM1 (gene 3383); experiment: BSK_KF3CT_ICAM1: BioMAP Diversity Plus: KF3CT Assay for Intercellular Adhesion Molecule 1 (ICAM1) Biomarker Activity (AID 2283067); conditions: primary human keratinocytes with fibroblasts; actives raise or lower the signal
# Method in brief: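 Human keratinocyte plus foreskin fibroblast primary co-culture was exposed to chemical for 24 h. ICAM-1 was then quantified by ELISA, and the data were fit bidirectionally against DMSO as the negative control and baseline.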
# [6] = read-out: Interferon-gamma inducible Protein 10 (IP10), CXCL10 (gene 3627); experiment: BSK_KF3CT_IP10: BioMAP Diversity Plus: KF3CT Assay for Interferon-gamma inducible Protein 10 (IP10) Biomarker Activity (AID 2283068); conditions: primary human keratinocytes with fibroblasts; actives raise or lower the signal
# Method in brief: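 Human keratinocyte plus foreskin fibroblast primary co-culture exposed to test chemical for 24 h; IP-10 measured by ELISA. Concentration-response fitted bidirectionally against DMSO control as baseline.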
# [7] = BSK_KF3CT_SRB: Viability Assessment in the BioMAP Diversity Plus: KF3CT Assay (AID 2283069); conditions: primary human keratinocytes with fibroblasts;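 further: total protein by sulforhodamine B staining as a cytotoxicity measure; read 24 h after compound addition; fitted for both signal gain and loss against DMSO baseline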
# Method in brief: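 Keratinocytes co-cultured with foreskin fibroblasts (human primary); chemical added, 24 h; fix 10% TCA, stain 0.1% SRB, A560. Bidirectional fit vs DMSO.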
# [8] = read-out: Interleukin-1 alpha (IL1a), IL1A (gene 3552); experiment: BSK_KF3CT_IL1a: BioMAP Diversity Plus: KF3CT Assay for Interleukin-1 alpha (IL1a) Biomarker Activity (AID 2283070); conditions: primary human keratinocytes with fibroblasts; actives raise or lower the signal
# Method in brief: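 Chemicals were dosed onto co-cultured human keratinocytes and foreskin fibroblasts, IL-1a was quantified by ELISA at 24 h, and activity was fitted in both directions relative to DMSO controls.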
# [9] = read-out: TIMP metallopeptidase inhibitor 2 (TIMP2), TIMP2 (gene 7077); experiment: BSK_KF3CT_TIMP2: BioMAP Diversity Plus: KF3CT Assay for TIMP metallopeptidase inhibitor 2 (TIMP2) Biomarker Activity (AID 2283071); conditions: primary human keratinocytes with fibroblasts; actives raise or lower the signal
# Method in brief: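 Human primary keratinocyte/foreskin fibroblast co-culture dosed with chemical and sampled at 24 h. TIMP-2 levels quantified by ELISA; bidirectional fitting against DMSO negative control as baseline.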
# [10] = read-out: Transforming growth factor beta 1 (TGFb1), TGFB1 (gene 7040); experiment: BSK_KF3CT_TGFb1: BioMAP Diversity Plus: KF3CT Assay for Transforming growth factor beta 1 (TGFb1) Biomarker Activity (AID 2283072); conditions: primary human keratinocytes with fibroblasts; actives raise or lower the signal
# Method in brief: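 Human keratinocyte plus foreskin fibroblast primary co-culture, dosed with chemical for 24 h. TGF-b1 quantified by ELISA. Activity fitted bidirectionally against DMSO negative control as baseline.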
structure (smiles),measurement,setting,value
CCOC(=O)c1ccc(C2CCC(NC[C@H](O)COc3ccc(O)c(NS(C)(=O)=O)c3)CC2)cc1 (stereo partly drawn),AC50,[1],24.7 µM (active)
same,AC50,[2],15.7 µM (active)
same,AC50,[3],8.27 µM (active)
same,AC50,[4],8.8 µM (active)
same,outcome,[5],inactive
same,outcome,[6],inactive
same,outcome,[7],inactive
same,outcome,[8],inactive
same,outcome,[9],inactive
same,AC50,[10],18.7 µM (active)
O=C(O)c1cccc(N(Cc2cccnc2)c2ccc(OC(F)F)c(OC(F)F)c2)c1,outcome,[1],inactive
same,outcome,[2],inactive
same,AC50,[3],1.27 µM (active)
same,AC50,[4],1.26 µM (active)
same,outcome,[5],inactive
same,outcome,[6],inactive
same,outcome,[7],inactive
same,outcome,[8],inactive
same,outcome,[9],inactive
same,outcome,[10],inactive
Cc1c(-c2cccnc2)c2ccccc2n1CCCCC(=O)O,outcome,[1],inactive
same,outcome,[2],inactive
same,outcome,[3],inactive
same,outcome,[4],inactive
same,outcome,[5],inactive
same,outcome,[6],inactive
same,outcome,[7],inactive
same,outcome,[8],inactive
same,outcome,[9],inactive
same,outcome,[10],inactive
CC(C)=CCC/C(C)=C/CO,outcome,[1],inactive
same,outcome,[2],inactive
same,outcome,[3],inactive
same,outcome,[4],inactive
same,outcome,[5],inactive
same,outcome,[6],inactive
same,outcome,[7],inactive
same,outcome,[8],inactive
same,outcome,[9],inactive
same,outcome,[10],inactive
CC(C)CCO,outcome,[1],inactive
same,outcome,[2],inactive
same,outcome,[3],inactive
same,outcome,[4],inactive
same,outcome,[5],inactive
same,outcome,[6],inactive
same,outcome,[7],inactive
same,outcome,[8],inactive
same,outcome,[9],inactive
same,outcome,[10],inactive
CCOc1cccc(-n2cc(C(=O)N3CCN(c4cc(C(=O)O)c5ccccc5c4)CC3)nc2-c2ccc(C)cc2)c1,AC50,[1],26.3 µM (active)
same,AC50,[2],16.5 µM (active)
same,AC50,[3],12.9 µM (active)
same,AC50,[4],6.1 µM (active)
same,AC50,[5],30.5 µM (active)
same,AC50,[6],29.2 µM (active)
same,AC50,[7],21.3 µM (active)
same,AC50,[8],30.1 µM (active)
same,AC50,[9],14.7 µM (active)
same,AC50,[10],14.4 µM (active)
COC(=O)c1ccccc1O,outcome,[1],inactive
same,outcome,[2],inactive
same,outcome,[3],inactive
same,outcome,[4],inactive
same,outcome,[5],inactive
same,outcome,[6],inactive
same,outcome,[7],inactive
same,outcome,[8],inactive
same,outcome,[9],inactive
same,outcome,[10],inactive
O=C(O)CCN(C1(C(=O)NO)CCCC1)S(=O)(=O)c1ccc(Oc2ccc(F)cc2)cc1,outcome,[1],inactive
same,outcome,[2],inactive
same,outcome,[3],inactive
same,outcome,[4],inactive
same,outcome,[5],inactive
same,outcome,[6],inactive
same,outcome,[7],inactive
same,outcome,[8],inactive
same,outcome,[9],inactive
same,outcome,[10],inactive
COc1ccc(/C=C/S(=O)(=O)NC(=O)c2ccc(C)cc2Cl)cc1,outcome,[1],inactive
same,outcome,[2],inactive
same,outcome,[3],inactive
same,outcome,[4],inactive
same,outcome,[5],inactive
same,AC50,[6],32.6 µM (active)
same,outcome,[7],inactive
same,AC50,[8],8.09 µM (active)
same,outcome,[9],inactive
same,outcome,[10],inactive
O=C1CCC(N2C(=O)c3ccccc3C2=O)C(=O)N1 (stereo not drawn),outcome,[1],inactive
same,outcome,[2],inactive
same,outcome,[3],inactive
same,outcome,[4],inactive
same,outcome,[5],inactive
same,outcome,[6],inactive
same,outcome,[7],inactive
same,outcome,[8],inactive
same,outcome,[9],inactive
same,outcome,[10],inactive
C1N2CN3CN1CN(C2)C3,outcome,[1],inactive
same,outcome,[2],inactive
same,outcome,[3],inactive
same,outcome,[4],inactive
same,outcome,[5],inactive
same,outcome,[6],inactive
same,outcome,[7],inactive
same,outcome,[8],inactive
same,outcome,[9],inactive
same,outcome,[10],inactive
Clc1nc(Cl)c(Cl)c(Cl)c1Cl,outcome,[1],inactive
same,outcome,[2],inactive
same,outcome,[3],inactive
same,outcome,[4],inactive
same,outcome,[5],inactive
same,outcome,[6],inactive
same,outcome,[7],inactive
same,outcome,[8],inactive
same,outcome,[9],inactive
same,outcome,[10],inactive
CC[C@H](C)C(=O)O[C@H]1C[C@@H](C)C=C2C=C[C@H](C)[C@H](CC[C@@H]3C[C@@H](O)CC(=O)O3)[C@H]21,AC50,[1],36.3 µM (active)
same,AC50,[2],36.6 µM (active)
same,AC50,[3],29.8 µM (active)
same,AC50,[4],31.9 µM (active)
same,AC50,[5],33.6 µM (active)
same,AC50,[6],34.6 µM (active)
same,AC50,[7],31.7 µM (active)
same,AC50,[8],33.5 µM (active)
same,AC50,[9],33.8 µM (active)
same,AC50,[10],33.3 µM (active)
O=C(O)c1cccc(Oc2ccccc2)c1,outcome,[1],inactive
same,outcome,[2],inactive
same,outcome,[3],inactive
same,outcome,[4],inactive
same,outcome,[5],inactive
same,outcome,[6],inactive
same,outcome,[7],inactive
same,outcome,[8],inactive
same,outcome,[9],inactive
same,outcome,[10],inactive
CC(C)CC(C)(O)C#CC(C)(O)CC(C)C (stereo not drawn),outcome,[1],inactive
same,outcome,[2],inactive
same,outcome,[3],inactive
same,outcome,[4],inactive
same,outcome,[5],inactive
same,outcome,[6],inactive
same,outcome,[7],inactive
same,outcome,[8],inactive
same,outcome,[9],inactive
same,outcome,[10],inactive
O=C1OC(=O)C2C3C=CC(C3)C12 (stereo not drawn),outcome,[1],inactive
same,outcome,[2],inactive
same,outcome,[3],inactive
same,outcome,[4],inactive
same,outcome,[5],inactive
same,outcome,[6],inactive
same,outcome,[7],inactive
same,outcome,[8],inactive
same,outcome,[9],inactive
same,outcome,[10],inactive
CCCCCCc1ccc(O)cc1O,AC50,[1],33.6 µM (active)
same,AC50,[2],37.9 µM (active)
same,AC50,[3],28.1 µM (active)
same,AC50,[4],30.7 µM (active)
same,AC50,[5],31.3 µM (active)
same,AC50,[8],30.3 µM (active)
same,AC50,[9],32.7 µM (active)
same,AC50,[10],29.7 µM (active)
CC/C(=C\C(=N/O)C(N)=O)C(C)[N+](=O)[O-] (stereo not drawn),outcome,[1],inactive
same,outcome,[2],inactive
same,outcome,[3],inactive
same,outcome,[4],inactive
same,outcome,[5],inactive
same,outcome,[6],inactive
same,outcome,[7],inactive
same,outcome,[8],inactive
same,outcome,[9],inactive
same,outcome,[10],inactive
CN(C)c1ccc(N=NS(=O)(=O)O)cc1,outcome,[1],inactive
same,outcome,[2],inactive
same,AC50,[3],3.79 µM (active)
same,outcome,[4],inactive
same,outcome,[5],inactive
same,outcome,[6],inactive
same,outcome,[7],inactive
same,outcome,[8],inactive
same,outcome,[9],inactive
same,outcome,[10],inactive
O=P(OC(CCl)CCl)(OC(CCl)CCl)OC(CCl)CCl,outcome,[1],inactive
same,outcome,[2],inactive
same,outcome,[3],inactive
same,outcome,[4],inactive
same,outcome,[5],inactive
same,outcome,[6],inactive
same,outcome,[7],inactive
same,outcome,[8],inactive
same,outcome,[9],inactive
same,outcome,[10],inactive
CCCCCCCCO,outcome,[1],inactive
same,outcome,[2],inactive
same,outcome,[3],inactive
same,outcome,[4],inactive
same,outcome,[5],inactive
same,outcome,[6],inactive
same,outcome,[7],inactive
same,outcome,[8],inactive
same,outcome,[9],inactive
same,outcome,[10],inactive
